Compound activity from PubChem BioAssay.
Hits are enriched below; roughly 4.6% of the tested compounds scored in any of these assays.
D1 antagonist – human D1 dopamine receptor antagonism | HEK293 TREx D1 cells, calcium flux, dopamine EC80; active compounds read low | activity change, negative = inhibition, % at 10 µM | 360,000 tested, 3.2% active | AID 504652; in the data active = activity change below about -30%; also: % is scaled to controls: 0 for no effect and ±100 for the full control effect
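Inducible Hek293 Trex D1 cells (tetracycline, overnight, 30 C). Calcium dye 30–90 min RT. Antagonist mode: EC80 dopamine added after 180 s compound read.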
TRHR PAM – TRH receptor (human) allosteric enhancement; AID 493056; 360,000 tested, 0.66% active; TRHR cells, fluo-8 calcium fluorescence, EC20 TRH enhancement; enhancement, % at 2 µM; P34981; in the data active = enhancement above about 30%; also: 0% is about no effect
Target sequence (P34981 whole entry, looked up): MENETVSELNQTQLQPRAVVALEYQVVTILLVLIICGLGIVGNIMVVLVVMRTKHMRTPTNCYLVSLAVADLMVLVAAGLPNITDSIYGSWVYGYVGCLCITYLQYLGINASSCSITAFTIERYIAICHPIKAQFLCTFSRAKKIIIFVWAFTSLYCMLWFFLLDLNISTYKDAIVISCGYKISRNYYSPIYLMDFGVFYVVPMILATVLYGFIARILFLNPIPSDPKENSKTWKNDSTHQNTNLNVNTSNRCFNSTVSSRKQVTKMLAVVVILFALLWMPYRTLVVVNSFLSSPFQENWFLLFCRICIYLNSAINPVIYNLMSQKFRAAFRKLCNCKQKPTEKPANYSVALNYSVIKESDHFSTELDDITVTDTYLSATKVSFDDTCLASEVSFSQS
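TRHR-expressing cells loaded with fluo-8 calcium dye were read kinetically (ex 480/em 530) during compound addition, then stimulated with an EC20 of TRH (10 nM final). Enhancement of the Gq-mediated intracellular calcium response was scored.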
TRHR agonist – agonists of human TRH receptor; TRHR cells, calcium flux fluo-8, FDSS agonist mode; P34981; activation, % at 2 µM; 360,000 tested, 0.18% active; AID 493084; also: 0% is about no effect
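Agonist-mode FDSS calcium read (Ex 480/Em 530, 1 s cycles) in 1536-well TRHR cells with fluo-8 dye, after 10-cycle baseline and 23 nL compound addition; TRH at EC20 (10 nM final) added afterwards for the enhancer phase.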
D1 agonist – activates the human D1 dopamine receptor | HEK293 T-REx D1 cells, calcium flux, agonist mode | activation, % at 2 µM | 360,000 tested, 1% active; also: 0% is about no effect
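Agonism was scored from calcium flux recorded over 180 s (1 read/s) after pintool compound addition, following a 10-cycle baseline. Cells were inducible force-coupled HEK293 TREx D1, plated overnight at 30 C and loaded with no-wash calcium dye.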
Epigenetic reg – derepresses silenced GFP reporter in murine cells; 280,000 tested, 0.2% active; AID 1865; Potency, µM (highest dose often 53.9 µM), for the others: at the top dose GFP activation, hits mostly activators; murine LDR cells, GFP reporter derepression, 30 h; active = well fitted activation curve with a large enough effect; also: potency is read from the fitted curve at half-maximal effect; % of control where 0% means no effect; nearly all actives have a fitted effect of over 60% in size
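Reporter derepression read as number of fluorescent GFP-positive objects, 20-120 um in size, counted by laser-scanning cytometer. Mouse LDR line with an epigenetically silenced CMV-GFP locus; compound incubation 30 h, 37 C.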
D1 potentiator – potentiators of human D1 dopamine receptor; P21728; HEK293 TREx D1 cells, calcium flux, dopamine EC20 potentiation; potentiation, % at 10 µM; 360,000 tested, 0.036% active; in the data active = potentiation above about 30%; also: 0% is about no effect
An asterisk follows results filed as active. Rule as the data show it, unless noted: active = activation above about 30%; inactive = the rest.

COc1cccc(/C=N/NC(=O)CCc2ccccc2)c1 was read as D1 antagonist -18, TRHR PAM -5, TRHR agonist 0, D1 agonist 1, Epigenetic reg 0% and D1 potentiator -3.
`CCOc1ccc(CCNC(=O)c2cccc(-n3c(C)nc4cccnc43)c2)cc1` gave D1 antagonist -3, TRHR PAM 7, TRHR agonist -1, D1 agonist 9, Epigenetic reg -2% and D1 potentiator -2.
For CCCOC(=O)C1[C@H]2C(=O)N(Cc3ccco3)C[C@]23C=C[C@H]1O3 (some centres undefined) the results were D1 antagonist -61*, TRHR PAM 6, TRHR agonist 0, D1 agonist -1, Epigenetic reg 0% and D1 potentiator -10.
For COc1cc(NC(C)=O)c2ncccc2c1NC(C)=O the results were D1 antagonist -36*, TRHR PAM -2, TRHR agonist 1, D1 agonist 6, Epigenetic reg 2% and D1 potentiator 1.
For COc1ccc(N(C)S(=O)(=O)c2cccc(C(=O)Nc3cccc(C(=O)NC4CC4)c3)c2)cc1 the results were D1 antagonist -53*, TRHR PAM 0, TRHR agonist 0, D1 agonist 6 and D1 potentiator -14.
Cc1csc2nc3cc(C(N)=O)ccc3c(=O)n12 was read as D1 antagonist -44*, TRHR PAM -3, TRHR agonist -1, D1 agonist 9, Epigenetic reg -2% and D1 potentiator -2.
CSc1nc(NCc2ccco2)c2c3c(sc2n1)CN(C)CC3 was read as D1 antagonist -42*, TRHR PAM 7, TRHR agonist 0, D1 agonist 1, Epigenetic reg -1% and D1 potentiator -9.
Cc1oc(C)c(C(=O)O)c1COc1ccc(C(=O)O)cc1 was read as D1 antagonist -23, TRHR PAM 14, TRHR agonist 0, D1 agonist 1, Epigenetic reg -1% and D1 potentiator -5.
`Oc1ccccc1OCc1nc2ccccc2s1` gave D1 antagonist -31*, TRHR PAM -8, TRHR agonist -1, D1 agonist -1, Epigenetic reg 0% and D1 potentiator -6.
COc1ccc(CCNC(=O)c2csc3c2CCCCC3)c(OC)c1 was read as D1 antagonist -14, TRHR PAM -10, TRHR agonist 2, D1 agonist 8, Epigenetic reg 2% and D1 potentiator -6.
`CC(C)Oc1ccc(CNC(=O)Nc2ccc3c(c2)N(C)C(=O)c2ccccc2S3)cc1` gave D1 antagonist -4, TRHR PAM 6, TRHR agonist -1, D1 agonist 25, Epigenetic reg inconclusive and D1 potentiator -4.
For O=C(Cn1cnc2c(cnn2-c2ccccc2)c1=O)N1CCOCC1 the results were D1 antagonist -9, TRHR PAM 7, TRHR agonist 0, D1 agonist 3, Epigenetic reg 0% and D1 potentiator 4.
For Cc1ccc(S(=O)(=O)N2CCN(C(=O)CSc3ccc(Cl)cc3)CC2)cc1 the results were D1 antagonist -17, TRHR PAM -1, TRHR agonist 0, D1 agonist 1 and D1 potentiator -4.
Screening Cc1ccc(C)c(NC(=O)CSc2nnc(-c3ccco3)o2)c1 returned D1 antagonist 6, TRHR PAM 32*, TRHR agonist 0, D1 agonist 1, Epigenetic reg 0% and D1 potentiator -2.
`Cc1cccc(C)c1-n1cccc1/C=C1/C(=N)N2C(=NC1=O)SN=C2S(C)(=O)=O` gave D1 antagonist -66*, TRHR PAM -17, TRHR agonist 1, D1 agonist 4, Epigenetic reg -1% and D1 potentiator -15.
Cc1cccc(OCc2nnc(SCC(=O)Nc3cccc(C(=O)N4CCOCC4)c3)n2C)c1 was read as D1 antagonist 10, TRHR PAM -3, TRHR agonist -1, D1 agonist 3, Epigenetic reg 12% and D1 potentiator -4.
For CCSC1=NCCN1C(=O)Cc1ccc(-c2ccccc2)cc1 the results were D1 antagonist -44*, TRHR PAM 0, TRHR agonist 0, D1 agonist 4, Epigenetic reg 0% and D1 potentiator -4.
Screening Cn1cc(C(=O)c2ccccc2)cc1-c1nc2ccccc2n1C returned D1 antagonist -31*, TRHR PAM 2, TRHR agonist 0, D1 agonist 5, Epigenetic reg 1% and D1 potentiator 1.
`O=C(NC(=S)NCCC1=CCCCC1)c1cncc(Br)c1` gave D1 antagonist -32*, TRHR PAM -2, TRHR agonist 0, D1 agonist 0, Epigenetic reg 1% and D1 potentiator -7.
For COC(=O)c1ccc(NC(=O)CSc2cn(CC(=O)N3CCCCC3)c3ccccc23)cc1 the results were D1 antagonist -10, TRHR PAM -4, TRHR agonist 0, D1 agonist 13, Epigenetic reg -2% and D1 potentiator -5.
`Cc1nc(NC(=O)C2CC2)sc1C(=O)Nc1ccc(Br)cc1` gave D1 antagonist -1, TRHR PAM -9, TRHR agonist 0, D1 agonist -1 and D1 potentiator 3.
Screening COc1cc(/C=C2\C(=N)N3N=C(S(C)(=O)=O)SC3=NC2=O)ccc1OC(=O)c1cccs1 returned D1 antagonist 4, TRHR PAM 9, TRHR agonist -1, D1 agonist 0 and D1 potentiator -12.
`Cc1onc(-c2ccccc2Cl)c1C(=O)OCn1nnc2ccccc2c1=O` gave D1 antagonist -50*, TRHR PAM 1, TRHR agonist 1, D1 agonist 2, Epigenetic reg 0% and D1 potentiator -7.
`Cc1[nH]c2ccccc2c1SCC(=O)N1CCCCC1` gave D1 antagonist -17, TRHR PAM 0, TRHR agonist 0, D1 agonist 2, Epigenetic reg -2% and D1 potentiator -4.
C/C(=N/NC(=O)c1ccncc1)c1cc2ccc(O)cc2oc1=O was read as D1 antagonist -7, TRHR PAM 5, TRHR agonist 24, D1 agonist 41*, Epigenetic reg 0% and D1 potentiator -2.
